Assay results published in PubChem BioAssay (EPA / NIEHS).
Results filed as inconclusive are left out. Active and inactive are the calls of the source. The calls were made as follows, unless noted: active = hit-call score of the fitted dose curve at least 0.9, where 1 is the maximum; inconclusive = response in the unintended direction; inactive = score below 0.9.

Columns and labels:
[1] = TOX21_p53_BLA_p2_viability: Viability Assessment in the Tox21 HCT-116 p53 Agonism Beta-lactamase Assay, Phase 2 (AID 2283591);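 also: actives lower the ATP signal meaning cytotoxicity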
How it was run: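 HCT116 p53-bla cells, 4000/well, dosed after 5 h plating (217-fold dilution of DMSO stocks) and incubated 16 h at 37C. Viability taken as cellular ATP by CellTiter-Glo luminescence after 30 min RT; signal loss marks cytotoxicity.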

[2] = biological target: Cellular tumor antigen p53 (Homo sapiens) (UniProt P04637); assay: TOX21_p53_BLA_p2_ratio: Tox21 HCT-116 p53 Agonism Beta-lactamase Assay, Ratio, Phase 2 (AID 2283592)
How it was run: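 Readout: blue/green (460/530 nm) FRET emission ratio after 2 h CCF4-AM loading at room temperature, excitation 405 nm. HCT116 p53 bla cells, 16 h compound exposure at 37C, 5% CO2; agonist direction fitted against DMSO baseline.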

[3] = TOX21_p53_BLA_p3_viability: Viability Assessment in the Tox21 HCT-116 p53 Agonism Beta-lactamase Assay, Phase 3 (AID 2283593);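 also: cells exposed to compound for 16 h before reading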
How it was run: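 HCT116 cells, 4000/well, dosed 5 h after plating by pin transfer (217-fold dilution from DMSO stock) and incubated 16 h at 37C, 5% CO2. Viability read as ATP luminescence with CellTiter-Glo after 30 min at room temperature.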

[4] = biological target: Cellular tumor antigen p53 (Homo sapiens) (UniProt P04637); assay: TOX21_p53_BLA_p3_ratio: Tox21 HCT-116 p53 Agonism Beta-lactamase Assay, Ratio, Phase 3 (AID 2283596)
How it was run: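 Cells were seeded at 4000/well, rested 5 h at 37C, then dosed with DMSO compound solutions (217-fold dilution) for 16 h. CCF4-AM substrate was loaded for 2 h at room temperature, and the 460/530 nm emission ratio was fitted for gain of signal versus DMSO.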

[5] = TOX21_p53_BLA_p4_viability: Viability Assessment in the Tox21 HCT-116 p53 Agonism Beta-lactamase Assay, Phase 4 (AID 2283597);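 also: hits lower the luminescence signal meaning cytotoxicity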
How it was run: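 ATP content by CellTiter-Glo luminescence, 30 min RT, read after the beta-lactamase ratio step. Cells: HCT116, 4000/well, compound added after 5 h, exposure 16 h at 37C. Signal loss = reduced viability.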

[6] = biological target: Cellular tumor antigen p53 (Homo sapiens) (UniProt P04637); assay: TOX21_p53_BLA_p5_ratio: Tox21 HCT-116 p53 Agonism Beta-lactamase Assay, Ratio, Phase 5 (AID 2283599)
How it was run: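 HCT-116 p53-bla cells (4000/well) plated 5 h, dosed with compound (217-fold DMSO dilution) for 16 h at 37 C; CCF4-AM substrate 2 h at room temperature. Activity is the 460/530 nm emission ratio (405 nm excitation), fitted in gain-of-signal direction versus DMSO.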

[7] = TOX21_p53_BLA_p5_viability: Viability Assessment in the Tox21 HCT-116 p53 Agonism Beta-lactamase Assay, Phase 5 (AID 2283600)
How it was run: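 ATP luminescence (CellTiter-Glo, 30 min, RT) served as the viability read-out, with loss of signal indicating cytotoxicity. Compounds in DMSO were pinned at a 217-fold dilution onto 4000 cells/well and incubated 16 h, 37C.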

[8] = CCTE_Shafer_MEA_dev_firing_rate_mean: CCTE's Neural Network Formation Assay for Mean Firing Rate, Shafer Lab (AID 2284031; active = hit-call score of the fitted dose curve at least 0.9, where 1 is the maximum; inactive = score below 0.9)
How it was run: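 Read-out: spike count/recording length, averaged over active electrodes, then AUC across days 5, 7, 9, 12. Rat cortical cultures on MEA; continuous 12-day exposure, media and treatment renewed DIV 5, 9; DMSO baseline.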

[9] = CCTE_Shafer_MEA_dev_per_burst_spike_percent: CCTE's Neural Network Formation Assay for Percent of Spikes in a Burst, Shafer Lab (AID 2284032; active = hit-call score of the fitted dose curve at least 0.9, where 1 is the maximum; inactive = score below 0.9)
How it was run: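 Value is trapezoidal AUC over recordings on days 5, 7, 9 and 12 of the well-mean fraction of spikes falling in single-electrode bursts; rat cortical cultures exposed continuously from plating, treatment renewed DIV 5 and 9, fitted downward against DMSO.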

[10] = CCTE_Shafer_MEA_dev_burst_rate: CCTE's Neural Network Formation Assay for Burst Rate, Shafer Lab (AID 2284042; active = hit-call score of the fitted dose curve at least 0.9, where 1 is the maximum; inactive = score below 0.9)
How it was run: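 Cells plated, treated day 0; recorded DIV 5, 7, 9, 12; fed and re-treated DIV 5, 9. Endpoint: bursts per recording time, active-electrode well mean, trapezoidal AUC, fitted in decreasing direction against DMSO baseline.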

[11] = CCTE_Shafer_MEA_dev_per_burst_interspike_interval: CCTE's Neural Network Formation Assay for Burst Interspike Interval, Shafer Lab (AID 2284044; active = hit-call score of the fitted dose curve at least 0.9, where 1 is the maximum; inactive = score below 0.9)
How it was run: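 Readout is the average time between spikes inside single-electrode bursts, taken as a well mean across bursting electrodes. Cortical neurons from rat developed networks on MEA plates under continuous 12-day exposure; recordings on days 5, 7, 9 and 12 were integrated by trapezoidal AUC.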

[12] = CCTE_Shafer_MEA_dev_burst_duration_mean: CCTE's Neural Network Formation Assay for Mean Burst Duration, Shafer Lab (AID 2284045; active = hit-call score of the fitted dose curve at least 0.9, where 1 is the maximum; inactive = score below 0.9)
How it was run: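 Rat cortical cultures, 1.5 x 10^5 cells/well with laminin drop; continuous dosing days 0–12, media plus treatment refreshed DIV 5, 9. AxIS adaptive spike detection; mean single-electrode burst duration, AUC over four recordings, negative direction vs DMSO.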

[13] = CCTE_Shafer_MEA_dev_interburst_interval_mean: CCTE's Neural Network Formation Assay for Mean Interburst Interval, Shafer Lab (AID 2284046; active = hit-call score of the fitted dose curve at least 0.9, where 1 is the maximum; inactive = score below 0.9;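 also: well-mean interburst interval of bursting electrodes as AUC over four recording days; curve fitted for decrease in interburst interval relative to DMSO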)
How it was run: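 Developing rat cortical networks on 48-well MEAs receive compound from the day of plating. Burst intervals from each active electrode are averaged per well, and AUC over the recording days is fitted in the negative direction against DMSO.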

[14] = CCTE_Shafer_MEA_dev_network_spike_number: CCTE's Neural Network Formation Assay for Number of Network Spikes, Shafer Lab (AID 2284048; active = hit-call score of the fitted dose curve at least 0.9, where 1 is the maximum; inactive = score below 0.9)
How it was run: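 Rat cortical primary cultures on 48-well MEA (16 electrodes/well); continuous exposure DIV 0–12, full medium and treatment exchange DIV 5, 9. Readout: network spike count, AxIS adaptive detection, recordings DIV 5/7/9/12 collapsed to AUC; loss-of-signal fit, DMSO baseline.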

[15] = CCTE_Shafer_MEA_dev_network_spike_peak: CCTE's Neural Network Formation Assay for Mean Number of Electrodes in Network Spike, Shafer Lab (AID 2284049; active = hit-call score of the fitted dose curve at least 0.9, where 1 is the maximum; inactive = score below 0.9)
How it was run: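 Network-spike peak electrode count from recordings on days 5, 7, 9 and 12 was combined as trapezoidal area under the curve. Rat cortical cultures were treated continuously from plating, with compound renewed at each feed (DIV 5, 9); fits versus DMSO.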

[16] = CCTE_Shafer_MEA_dev_spike_duration_mean: CCTE's Neural Network Formation Assay for Mean Spike Duration, Shafer Lab (AID 2284051; active = hit-call score of the fitted dose curve at least 0.9, where 1 is the maximum; inactive = score below 0.9;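 also: mean network spike duration pooled as area under curve over DIV 5 to 12 recordings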)
How it was run: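 Readout is the average length of network spikes, clustered firing across electrodes, summed over DIV 5, 7, 9 and 12 as area under the curve. Neurons from rat cortex developed networks on MEA plates under continuous 12-day exposure.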

[17] = CCTE_Shafer_MEA_dev_network_spike_duration_std: CCTE's Neural Network Formation Assay for Standard Deviation of Network Spike Duration, Shafer Lab (AID 2284052; active = hit-call score of the fitted dose curve at least 0.9, where 1 is the maximum; inactive = score below 0.9;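 also: area under curve of spike duration SD across recording days 5 to 12; hits are decreases in network spike duration SD versus DMSO vehicle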)
How it was run: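 Read-out is the trapezoidal area-under-the-curve across recordings made on days 5, 7, 9 and 12, fitted in the negative direction against DMSO baseline. Neurons were primary rat cortical cells treated from day 0, with treatment renewed at each feed.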

[18] = CCTE_Shafer_MEA_dev_per_network_spike_spike_number_mean: CCTE's Neural Network Formation Assay for Mean Number of Spikes in a Network Spike, Shafer Lab (AID 2284053; active = hit-call score of the fitted dose curve at least 0.9, where 1 is the maximum; inactive = score below 0.9)
How it was run: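 Continuous twelve-day exposure of developing rat cortical networks grown over 16 microelectrodes per well; spontaneous firing is captured at four time points, and the per-network-spike spike number is integrated over development by trapezoidal AUC.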

[19] = CCTE_Shafer_MEA_dev_per_network_spike_spike_percent: CCTE's Neural Network Formation Assay for Percent of Spikes in a Network Spike, Shafer Lab (AID 2284054; active = hit-call score of the fitted dose curve at least 0.9, where 1 is the maximum; inactive = score below 0.9)
How it was run: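 Read-out: percent of spikes falling in a 0.05 s window at network-spike peak, from spontaneous MEA recordings on days 5, 7, 9 and 12; trapezoidal AUC; loss of signal versus DMSO. Rat cortical cultures, compound present throughout.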

[20] = CCTE_Shafer_MEA_dev_LDH: CCTE's Lactate Dehydrogenase Assay for Cytotoxicity in the Neural Network Formation Assay, Shafer Lab (AID 2284068);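 also: exposure for twelve days from plating with re-dosing on DIV 5 and 9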
How it was run: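 Cytotoxicity companion to network-formation recordings: rat cortical neurons received compound over 12 days of development, re-dosed at DIV 5 and 9 feeds. Viability was inferred from LDH enzyme activity relative to DMSO.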

[21] = CCTE_Shafer_MEA_dev_mutual_information_norm: CCTE's Neural Network Formation Assay for Mutual Information Normalization, Shafer Lab (AID 2284091; active = hit-call score of the fitted dose curve at least 0.9, where 1 is the maximum; inactive = score below 0.9)
How it was run: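 Neurons from rat cortex were seeded at 1.5 x 10^5 cells/well onto PEI-coated MEAs in a laminin drop, then exposed to compound from day 0 for twelve days. Network recordings on four days gave mutual information, summarised by AUC relative to DMSO.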

[22] = CCTE_Shafer_MEA_dev_correlation_coefficient_mean: CCTE's Neural Network Formation Assay for Mean Correlation Coefficient, Shafer Lab (AID 2284093; active = hit-call score of the fitted dose curve at least 0.9, where 1 is the maximum; inactive = score below 0.9)
How it was run: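 Read-out: well-mean correlation coefficient of spike trains between electrode pairs, collapsed over four recording days as trapezoidal area-under-the-curve. Developing rat cortical neuron networks grown on MEAs received test chemical continuously from plating.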

[23] = biological target: Cellular tumor antigen p53 (Homo sapiens) (UniProt P04637); assay: TOX21_p53_BLA_p4_ratio: Tox21 HCT-116 p53 Agonism Beta-lactamase Assay, Ratio, Phase 4 (AID 2283601)
How it was run: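 HCT-116 p53 beta-lactamase reporter cells (4000/well) preincubated 5 h, then compound (217-fold dilution of DMSO stock) for 16 h at 37C. CCF4-AM substrate added 2 h at room temperature; 460/530 nm emission ratio fitted upward versus DMSO.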

Measured: AC50

Sequence of Cellular tumor antigen p53 (Homo sapiens) (P04637 whole entry, looked up): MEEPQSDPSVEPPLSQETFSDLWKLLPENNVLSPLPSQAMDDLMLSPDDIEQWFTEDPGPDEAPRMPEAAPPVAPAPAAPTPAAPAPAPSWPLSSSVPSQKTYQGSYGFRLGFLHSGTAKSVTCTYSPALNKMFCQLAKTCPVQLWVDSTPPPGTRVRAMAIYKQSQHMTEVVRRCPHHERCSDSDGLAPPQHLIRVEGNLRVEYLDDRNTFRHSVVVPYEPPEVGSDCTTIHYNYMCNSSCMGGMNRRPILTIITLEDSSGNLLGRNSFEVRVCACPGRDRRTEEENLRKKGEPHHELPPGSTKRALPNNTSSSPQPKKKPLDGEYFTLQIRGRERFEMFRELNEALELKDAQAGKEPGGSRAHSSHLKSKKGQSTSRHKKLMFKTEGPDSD

CCC1(c2ccccc2)C(=O)NC(=O)NC1=O
not listed: [23]
inactive: all other assays above

CC(=O)C(Cl)(Cl)Cl
inactive: [1] | [3] | [5] | [7] | [23]
active: [2] 1290 nM | [4] 778 nM | [6] 1520 nM

C[C@]12C[C@H]3S[C@H]3C[C@@H]1CC[C@@H]1[C@@H]2CC[C@]2(C)[C@@H](O)CC[C@@H]12
inactive: [1] | [2] | [3] | [4] | [5] | [7]

Nc1ccccc1C(=O)OCC=Cc1ccccc1
inactive: [2] | [3] | [4] | [5] | [6] | [23]
active: [1] 66300 nM
